Bioassay records: PubChem BioAssay, NMMLSC
Compounds with a hit are over-represented: about 1.2% of the library has one in this group of screens.
RGS8-Gao – modulates binding of RGS8 to human Galphao. P09471. response (percent of control binding), % at 10 µM. multiplexed bead flow cytometry; actives lie on both sides. 220,000 compounds, 0.34% hits; in the data active = response below about 60% or above about 140%; inactive = in between;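 also: Galphao activated as the GDP aluminium fluoride complex binding bead-coupled RGS8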
Target sequence (P09471 whole entry, looked up): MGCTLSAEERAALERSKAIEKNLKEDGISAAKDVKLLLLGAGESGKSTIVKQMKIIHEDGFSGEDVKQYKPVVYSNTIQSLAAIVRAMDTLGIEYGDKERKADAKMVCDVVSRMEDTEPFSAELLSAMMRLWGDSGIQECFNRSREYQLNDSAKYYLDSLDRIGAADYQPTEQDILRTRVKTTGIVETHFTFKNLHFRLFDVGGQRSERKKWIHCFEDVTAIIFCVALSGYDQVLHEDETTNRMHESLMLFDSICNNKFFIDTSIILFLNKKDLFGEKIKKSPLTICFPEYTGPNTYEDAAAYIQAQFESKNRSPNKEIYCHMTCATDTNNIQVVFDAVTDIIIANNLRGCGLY
RGS4-Gao reg – human RGS4-Galphao interaction regulation | AID 1415 | P09471 | binding response (% of control), % at 10 µM | 220,000 compounds, 0.33% hits | Multiplexed bead flow cytometry, RGS4-Galphao binding; actives lie on both sides; in the data active = binding response below about 49% or above about 150%; inactive = in between;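 also: fluorescent Galphao activated with aluminum fluoride binding bead-coupled RGS4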
GSH bead fluor – compound fluoresces at 488/530 nm on GSH beads; fluorescence (KMESF) at 10 µM; GSH beads flow cytometry, compound fluorescence 488/530 nm; active compounds read high; AID 1776; 190,000 compounds, 0.25% hits; in the data active = fluorescence above about 89;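 also: glutathione beads carrying GST-tagged Bcl family fusion proteins plus one bare bead set; values are compound well signal with DMSO vehicle wells as background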
RGS16-Gao – modulates binding between human RGS16 and Galphao. 220,000 compounds, 0.38% hits. binding response (% of control), % at 10 µM. bead-based flow cytometry RGS16-Galphao binding, fluorescence; actives lie on both sides. O15492+P09471. AID 1441;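 also: Galphao activated by GDP with aluminum fluoride before binding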
RGS7-Gao reg – modulates binding of RGS7 to human Galphao. Multiplexed bead flow cytometry; actives lie on both sides. 220,000 compounds, 0.35% hits. P09471. AID 1439. binding response (% of control), % at 10 µM; in the data active = binding response below about 49% or above about 150%; inconclusive = no clear call, values can overlap the other calls; inactive = in between;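 also: fluorescent Galphao held in activated GDP-AlF4 state binding bead-coupled RGS7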
Avidin bead fluor – compound fluoresces at 488/530 nm on avidin beads. compound fluorescence 488/530 nm, flow cytometry; active compounds read high. fluorescence (KMESF) at 10 µM. 220,000 compounds, 0.38% hits; in the data active = fluorescence above about 47
RGS-Gao – modulates binding between human RGS4 and Galphao | multiplexed bead flow cytometry, RGS–Galpha-o binding | RGS4–Galpha-o binding response, % at 10 µM | AID 1504 | 1,600 compounds, 99% hits | shares compounds with RGS16-Gao;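 also: fluorescently labeled Galpha-o bound to GDP with aluminium fluoride binding biotinylated RGS beads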
Avidin counter – interferes with biotinylated probe binding to avidin beads; shares compounds with RGS16-Gao; streptavidin beads, fluorescein-biotin binding, flow cytometry; inhibition, % at 10 µM; 1,700 tested, under 10 active; AID 1783;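 active = inhibition above 50%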;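 also: median green fluorescence of gated singlet beads compared with DMSO control wells; 0% = DMSO wells and 100% = complete loss of bead fluorescence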
RGS8-Gao confirm – RGS8-Galphao interaction regulation, single point confirmation; bead-based flow cytometry RGS8-Galphao binding, fluorescence; actives lie on both sides; binding response (% of control), % at 10 µM; AID 1836; shares compounds with RGS16-Gao; 1,700 compounds, 3% hits; in the data active = binding response below about 72% or above about 130%; inactive = in between;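 also: Galphao activated as GDP AlF4 complex before binding bead RGS8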
RGS7-Gao confirm – confirmation of regulators of human RGS7-Galphao interaction | shares compounds with RGS16-Gao | bead-based flow cytometry RGS7-Galphao binding; actives lie on both sides | response (percent of control binding), % at 10 µM | 1,700 compounds, 7.8% hits; in the data active = response below about 75% or above about 130%; inactive = in between;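 also: fluorescent Galphao activated with GDP and aluminum fluoride binding bead-coupled RGS7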
RGS16-Gao conf – confirmation of regulators of human RGS16-Galphao interaction. shares compounds with RGS16-Gao. bead-based flow cytometry, RGS16-Galphao binding; actives lie on both sides. response (% of control binding), % at 10 µM. 1,700 compounds, 4% hits; in the data active = response below about 74% or above about 130%; inactive = in between;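 also: Galphao activated as the GDP aluminium fluoride complex binding bead-coupled RGS16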
RGS4-Gao confirm – RGS4-Galphao interaction regulation, single point confirmation. shares compounds with RGS16-Gao. 1,700 compounds, 4% hits. RGS4-Galphao binding, multiplexed bead flow cytometry; actives lie on both sides. binding response (% of control), % at 10 µM. AID 1840; in the data active = binding response below about 74% or above about 130%; inactive = in between
RGS19-Gao single – RGS19-Galphao interaction regulation, single point confirmation. shares compounds with RGS16-Gao. bead-based flow cytometry RGS19-Galphao binding; actives lie on both sides. response (percent of control binding), % at 10 µM. 1,700 compounds, 5% hits. AID 1841; in the data active = response below about 50% or above about 160%; inactive = in between;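 also: 100% = no compound control and 0% = blank background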
Target sequence (P09471 whole entry, looked up): as above
Target sequence (P49795 whole entry, looked up): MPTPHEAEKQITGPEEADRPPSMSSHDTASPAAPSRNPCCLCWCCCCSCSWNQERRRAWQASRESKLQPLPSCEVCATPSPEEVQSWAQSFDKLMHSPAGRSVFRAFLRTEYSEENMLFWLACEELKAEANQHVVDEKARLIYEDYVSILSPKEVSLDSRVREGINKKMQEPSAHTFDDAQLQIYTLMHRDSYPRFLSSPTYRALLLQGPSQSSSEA
Starred values were filed as active, the others as inactive; ? = inconclusive; . = not tested or not shown; [ ] = remark or other dose. Unless noted, no rule for the calls is given here.

SMILES	RGS8-Gao	RGS4-Gao reg	GSH bead fluor	RGS16-Gao	RGS7-Gao reg	Avidin bead fluor	RGS-Gao	Avidin counter	RGS8-Gao confirm	RGS7-Gao confirm	RGS16-Gao conf	RGS4-Gao confirm	RGS19-Gao single
O=C(Nc1cccnc1)c1ccc(S(=O)(=O)c2ccccc2)cc1	99.3	97.5	15	98.7	?	9	.	.	.	.	.	.	.
CCCCSc1cc(C)nc(N)n1	97.8	96.4	.	98.0	?	8	.	.	.	.	.	.	.
Cc1ccc(NC(=O)NC(=O)N(C(C)C)S(C)(=O)=O)nc1	118.6	100.2	8	239.1*[activator]	97.9	16	100.2*	.	.	.	.	.	.
CCOc1ncccc1C(=O)OCc1nnc(-c2ccccc2)o1	.	.	40	.	.	.	.	-1.0	100.1	100.0	100.0	99.3	118.2
CCC(C)c1ccccc1NC(=O)CN1CCN(C/C=C/c2ccccc2)CC1 (stereo unspecified)	104.0	102.5	5	114.1	104.3	15	.	.	.	.	.	.	.
COc1cccc(CC(NC(C)=O)C(=O)NC2CCN(C(=O)C3CC3)CC2)c1OC (stereo unspecified)	100.7	101.7	14	104.0	98.5	11	.	.	.	.	.	.	.
CCc1nccn1S(=O)(=O)c1cc(OC)c(Cl)cc1OC	12.5*	-221.8*	12	77.4	-75.7*	-4	.	-0.7	101.3	74.8*	88.7	83.9	57.5
COCCNC(=O)CN(C(=O)Cn1nnc2ccccc21)c1cc(C)cc(C)c1	100.2	110.2	9	102.7	167.4*[activator]	60*	110.2*	0.1	93.9	92.1	94.2	93.1	99.9
CCNc1ccc2noc3c2c1C(=O)c1ccccc1-3	55.0*	46.6*	14	42.7	45.6*	7	.	0.1	68.8*	62.9*	65.8*	68.8*	115.9
O=C(NCc1ccccc1F)Nc1ccc([N+](=O)[O-])cc1	100.5	98.2	11	99.5	96.8	12	.	.	.	.	.	.	.
C=CCn1c(SC(C)C#N)nc2sc(CC)cc2c1=O (stereo unspecified)	104.6	102.2	75	106.8	102.1	13	.	.	.	.	.	.	.
CCCN1C(=O)c2ccc(C(=O)Nc3cc(C)on3)cc2C1=O	101.6	99.5	17	102.4	98.6	9	.	.	.	.	.	.	.
Nc1nc(-c2ccc(F)cc2)cc(C(F)(F)F)n1	100.7	102.3	11	101.9	99.3	10	.	.	.	.	.	.	.
O=C(COC(=O)c1ccc2c(c1)C(=O)N(c1cccc3ncccc13)C2=O)c1ccc(Cl)cc1	106.5	100.9	3	102.9	103.1	3	.	.	.	.	.	.	.
CCc1ccc(S(=O)(=O)/N=C2/C=C(Sc3ncn[nH]3)C(=O)c3ccccc32)cc1	63.3	91.8	21	24.3*	83.8	7	91.8*	.	.	.	.	.	.
COc1ccc(NC(C)=O)cc1S(=O)(=O)N1CCN(C/C=C/c2ccccc2)CC1	99.7	100.0	10	98.5	?	12	.	.	.	.	.	.	.
CCC(=O)Oc1ccc(NC(=O)CSCc2ccccc2)cc1	100.7	99.6	14	101.7	?	10	.	.	.	.	.	.	.
NC(N)=NC(N)=Nc1ccc(SC(F)(F)F)cc1	71.6	100.9	11	15.8*	96.7	2	100.9*	-0.5	100.7	99.5	102.2	99.5	100.0
CCNC(=O)CSc1nnc(CN2CCCCCC2=O)n1-c1ccccn1	103.1	103.0	15	109.2	103.3	26	.	.	.	.	.	.	.
CCN(CC)S(=O)(=O)c1cccc(NC(=O)COC(=O)c2cc(=O)c3ccccc3o2)c1	106.5	103.4	9	102.3	97.1	8	.	.	.	.	.	.	.
CC(C)CSc1ccc(S(=O)(=O)NCC(=O)O)cc1[N+](=O)[O-]	97.1	125.2	21	96.3	277.8*[activator]	169*	125.2*	-0.2	96.5	98.4	97.4	97.0	97.5
O=C(NCCCN1CCCC1)c1cccc(N2CCCC2=O)c1	10.2*	17.8*	25	0.8	7.6*	1	.	-1.3	100.3	105.0	100.4	106.6	97.8
Cc1cccnc1NC(=S)Nc1ccc(Br)cc1Cl	100.8	101.1	16	98.9	?	11	.	.	.	.	.	.	.
Cc1ccc(NS(=O)(=O)c2ccc(C)c(C(=O)N3CCN(C)CC3)c2)cc1	80.5	69.4	4	-37.2*	80.3	3	69.4*	1.0	97.9	98.3	102.0	96.9	107.2
C#CCn1c(=NC(=O)c2cc(-c3cccs3)nc3ccccc23)sc2cc(S(N)(=O)=O)ccc21	47.3*	79.7	5	84.0	34.1*	0	79.7*	-0.6	96.5	91.4	97.7	94.3	89.8
SMILES	RGS8-Gao	RGS4-Gao reg	GSH bead fluor	RGS16-Gao	RGS7-Gao reg	Avidin bead fluor	RGS-Gao	Avidin counter	RGS8-Gao confirm	RGS7-Gao confirm	RGS16-Gao conf	RGS4-Gao confirm	RGS19-Gao single
CCOCCCNC(=O)C(c1ccc(C)cc1)N(Cc1cccs1)C(=O)CNC(C)=O (stereo unspecified)	79.7	89.9	19	30.6	92.3	5	.	.	.	.	.	.	.
O=C(NCCSc1ccccc1)c1ccc(Br)cc1	101.5	100.8	18	102.1	97.2	16	.	.	.	.	.	.	.
CCCCC(CCC(=O)O)(C(=O)OCC)c1csc(Nc2ccc(C)cc2)n1 (stereo unspecified)	11.8*	1.7*	13	10.0*	-15.9*	0	.	3.0	94.3	91.7	91.6	90.6	74.9
COc1ccc(N2CCN(C(=O)c3ccc(COc4ccc5c(C)cc(=O)oc5c4)cc3)CC2)cc1	99.2	180.3*[activator]	24	99.6	157.5*[activator]	84*	.	-0.8	102.3	97.7	102.2	100.5	94.8
CCN(CC)CCN1C(=O)c2ccccc2NC1c1ccccc1F (stereo unspecified)	75.3	87.9	23	22.7*	89.9	3	87.9*	.	.	.	.	.	.
Cc1cc(Oc2ccc(C#N)cc2)nc(N2CCOCC2)n1	55.5*	41.3*	12	45.1	43.4*	24	.	-0.1	100.1	84.3	97.4	89.2	106.7
Cc1nn(-c2ccccc2)c2sc(C(=O)N3CCCCC3)cc12	.	.	47	.	.	.	.	-2.0	101.2	97.3	105.6	103.0	105.2
